# Data taken from PubChem BioAssay (EPA / NIEHS).
# Results filed as inconclusive are left out. Active and inactive are the calls of the source. Rule for the calls, unless noted: active = hit-call score of the fitted dose curve at least 0.9, where 1 is the maximum; inactive = score below 0.9.
# Legend:
# [1] = ATG_CMV_CIS: Attagene CIS-FACTORIAL HepG2 Assay for human CMV (Internal Marker) (AID 2282928); conditions: HepG2 CMV promoter reporter, transcription factor profiling; actives raise or lower the signal;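 note: endpoint acts as a background internal control marker rather than a target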
# Procedure, shortened: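 24 h chemical treatment, HepG2 with transient multi-reporter transfection; RNA → oligo(dT) RT → PCR → 6-FAM extension → HpaI digest → CE fluorescence. Bidirectional fit, DMSO negative control.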
# [2] = ATG_DR4_LXR_CIS: Attagene CIS-FACTORIAL HepG2 Assay for human Liver X Receptor (LXR), DR4 submotif (AID 2282929); conditions: HepG2 Attagene DR4 cis-reporter, mRNA transcription; actives raise or lower the signal
# Procedure, shortened: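 Measures endogenous transcription factor activity via a DR4-driven reporter transcript in human HepG2 cells. Compounds incubated 24 h; mRNA quantified by RT-PCR and capillary electrophoresis, analysed as gain or loss of signal versus DMSO.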
# [3] = ATG_M_19_CIS: Attagene CIS-FACTORIAL HepG2 Assay for M19 Transcription Factor (Internal Marker) (AID 2282939); conditions: HepG2 Attagene CIS-FACTORIAL M19 internal marker reporter; actives raise or lower the signal
# Procedure, shortened: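 Chemical-treated HepG2 (24 h) with MRTU constructs; reporter transcripts detected by fluorescent RT-PCR fragment analysis on capillary electrophoresis. Internal background marker, DMSO as baseline.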
# [4] = target: Hepatocyte nuclear factor 3-beta (Homo sapiens) (UniProt Q9Y261); experiment: ATG_FoxA2_CIS: Attagene CIS-FACTORIAL HepG2 Assay for human Forkhead box A2 (FOXA2) (AID 2282942); conditions: HepG2 cis-reporter transcription factor activity, 24 h; actives raise or lower the signal
# Procedure, shortened: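 In transiently transfected human HepG2 cells, promoter-driven reporter mRNA levels after 24 h chemical exposure are determined via RT-PCR with capillary electrophoresis. DMSO serves as baseline for bidirectional fitting.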
# [5] = ATG_ISRE_CIS: Attagene CIS-FACTORIAL HepG2 Assay for human Interferon Regulatory Factor 1 (IRF1) binding to an Interferon-Stimulated Response Element (ISRE) (AID 2282948); conditions: HepG2 ISRE cis-reporter (Attagene), mRNA transcription readout; actives raise or lower the signal
# Procedure, shortened: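 Multiplexed mRNA reporter readout in human liver HepG2 cells: cis-element-driven reporters transfected, compound added for 24 h, transcripts amplified, fluorescently labelled and sized by capillary electrophoresis; curve fitting bidirectional against DMSO.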
# [6] = target: Hypoxia-inducible factor 1-alpha (Homo sapiens) (UniProt Q16665); experiment: ATG_HIF1a_CIS: Attagene CIS-FACTORIAL HepG2 Assay for human Hypoxia Inducible Factor 1 (HIF1A) (AID 2282951); conditions: HepG2 Attagene cis-factorial HIF1a reporter transcription; actives raise or lower the signal
# Procedure, shortened: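 In this multiplexed cell assay, HepG2 cells bearing transfected cis reporters are dosed for 24 h and reporter mRNA is read by RT-PCR plus capillary electrophoresis; signal increases and decreases are both scored against DMSO.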
# [7] = target: Hepatocyte nuclear factor 6 (Homo sapiens) (UniProt Q9UBC0); experiment: ATG_HNF6_CIS: Attagene CIS-FACTORIAL HepG2 Assay for human Hepatocyte Nuclear Factor 6 (HNF6) (AID 2282952); conditions: HepG2 Attagene cis-factorial HNF6 reporter transcription; actives raise or lower the signal
# Procedure, shortened: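 Endogenous transcription factor activity in human HepG2 liver cells was captured through cis-regulated reporter constructs. After 24 h treatment, reporter mRNA was measured by RT-PCR with capillary electrophoresis, and activity was fitted in both directions relative to DMSO.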
# [8] = target: Heat shock factor protein 1 (Homo sapiens) (UniProt Q00613); experiment: ATG_HSE_CIS: Attagene CIS-FACTORIAL HepG2 Assay for human Heat Shock Transcription Factor 1 (HSE) (AID 2282953); conditions: HepG2 HSE cis-reporter, Attagene RNA transcription; actives raise or lower the signal
# Procedure, shortened: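 Liver-derived HepG2 cells carry transiently introduced multiple reporter units governed by cis promoters. Reporter RNA measured 24 h post-dose through reverse transcription, PCR amplification, fluorescent labelling and capillary electrophoresis, normalised to DMSO.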
# [9] = ATG_RORE_CIS: Attagene CIS-FACTORIAL HepG2 Assay for human RAR-related Orphan Receptor Element (RORE) (AID 2282959); conditions: HepG2 Attagene cis-factorial RORE reporter, mRNA; actives raise or lower the signal
# Procedure, shortened: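 Fluorescence intensity of reporter-specific cDNA fragments, separated by capillary electrophoresis, gives the signal. Source: HepG2 liver cells transiently transfected with cis-element reporters and exposed 24 h; DMSO-normalized bidirectional fit.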
# [10] = ATG_Sox_CIS: Attagene CIS-FACTORIAL HepG2 Assay for human SRY-box transcription factor (SOX) (AID 2282960); conditions: HepG2 Attagene cis-factorial SOX reporter, mRNA; actives raise or lower the signal
# Procedure, shortened: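 After 24 h of chemical treatment, transfected HepG2 reporter cells are lysed for total RNA. Transcript levels come from RT-PCR with labelled primer extension and capillary electrophoresis, analysed bidirectionally versus DMSO.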
# [11] = ATG_TA_CIS: Attagene CIS-FACTORIAL HepG2 Assay for human TA Basal Promoter (AID 2282964); conditions: HepG2 Attagene CIS-factorial TA basal promoter reporter; actives raise or lower the signal
# Procedure, shortened: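 Background internal-marker endpoint from a 52-component HepG2 cis-reporter panel. Cells treated 24 h; reporter transcripts quantified via RT-PCR and CE fluorescence against DMSO baseline.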
# [12] = ATG_TGFb_CIS: Attagene CIS-FACTORIAL HepG2 Assay for human Transforming Growth Factor (TGF) (AID 2282967); conditions: HepG2 Attagene CIS TGFb reporter, mRNA transcription; actives raise or lower the signal
# Procedure, shortened: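 Liver HepG2 line, cis-factorial reporter panel, 24 h dosing. Quantitation: RT-PCR products labeled with 6-FAM, cut with HpaI, resolved by capillary electrophoresis; DMSO-referenced bidirectional analysis.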
# [13] = ATG_VDRE_CIS: Attagene CIS-FACTORIAL HepG2 Assay for human Vitamin D Receptor Element (VDRE) (AID 2282968); conditions: HepG2 VDRE cis-reporter transcription, actives raise or lower the signal
# Procedure, shortened: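 Transfected HepG2 reporter cells, chemical treatment 24 h. RNA isolated, cDNA amplified with reporter-specific primers, products analysed by capillary electrophoresis. Endpoint fitted in both directions versus DMSO.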
# [14] = ATG_M_06_TRANS: Attagene TRANS-FACTORIAL HepG2 Assay for M06 Transcription Factor (Internal Marker) (AID 2282983; active = hit-call score of the fitted dose curve at least 0.9, where 1 is the maximum); conditions: HepG2 Attagene TRANS M06 internal marker reporter
# Procedure, shortened: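 Human liver HepG2 cells bearing transiently transfected chimeric NR-GAL4 reporter units were treated with chemicals for 24 h. Total RNA was reverse-transcribed, reporter sequences amplified and labelled, then quantified by capillary electrophoresis. Activity was fitted upward relative to DMSO.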
# [15] = ATG_NFI_CIS: Attagene CIS-FACTORIAL HepG2 Assay for human Nuclear Factor I (NFI) (AID 2282989); conditions: HepG2 cis-regulatory reporter, NFI response element transcription; actives raise or lower the signal
# Procedure, shortened: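 Transfected HepG2 liver cells, exposed 24 h, supplied total RNA for oligo(dT) reverse transcription and reporter-specific PCR. Labelled, HpaI-cut fragments were sized by capillary electrophoresis; DMSO set the baseline for bidirectional fitting.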
# [16] = target: Myc proto-oncogene protein (Homo sapiens) (UniProt P01106); experiment: ATG_Myc_CIS: Attagene CIS-FACTORIAL HepG2 Assay for human Myelocytomatosis (Myc) Proto-Oncogene Transcription Factor (AID 2282990); conditions: HepG2, Attagene cis-reporter transcription factor activity; actives raise or lower the signal
# Procedure, shortened: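 DMSO-normalised, bidirectionally fitted reporter mRNA signal. HepG2 cells transfected with cis reporter constructs, treated 24 h; transcripts detected by RT-PCR, 6-FAM primer extension and CE.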
# [17] = ATG_NRF2_ARE_CIS: Attagene CIS-FACTORIAL HepG2 Assay for human Nuclear Factor Erythroid 2 Related Factor 2 (NFR2) response to Antioxidant Response Elements (ARE) (AID 2282992); conditions: HepG2 Attagene ARE/NRF2 reporter, transcription factor activity; actives raise or lower the signal;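 for AC50: reporter mRNA level measured by RT-PCR and capillary electrophoresis fluorescence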
# Procedure, shortened: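 Endogenous transcription factor activity in human liver HepG2 cells is tracked via a cis-element-driven reporter within a multiplexed set. mRNA induction is read by RT-PCR and capillary electrophoresis after 24 h, with DMSO as baseline.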
# [18] = target: Nuclear receptor subfamily 1 group I member 2 (Homo sapiens) (UniProt O75469); experiment: ATG_PXR_TRANS: Attagene TRANS-FACTORIAL HepG2 Assay for human Pregnane X Receptor (PXR) (AID 2283008; active = hit-call score of the fitted dose curve at least 0.9, where 1 is the maximum)
# Procedure, shortened: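 HepG2 transfected (FuGene 6) with GAL4-UAS reporter units + PXR-Gal4 chimera; dosed 24 h. Total RNA → oligo(dT) RT → PCR → 6-FAM primer extension → HpaI cut → CE. Gain-of-signal vs DMSO.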
# [19] = target: Transcription factor E2F1 (Homo sapiens) (UniProt Q01094); experiment: ATG_E2F_CIS: Attagene CIS-FACTORIAL HepG2 Assay for human E2F Transcription Factor 1 (AID 2282935); conditions: HepG2 Attagene cis-reporter, E2F reporter RNA transcripts; actives raise or lower the signal
# Procedure, shortened: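 In this cis-factorial format, endogenous factor activity drives transfected reporters in HepG2; transcripts collected at 24 h are quantified by fluorescence after RT-PCR and capillary separation.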
# [20] = target: Cellular tumor antigen p53 (Homo sapiens) (UniProt P04637); experiment: ATG_p53_CIS: Attagene CIS-FACTORIAL HepG2 Assay for human p53 Transcription Factor (AID 2282994); conditions: HepG2 p53 cis-element reporter, Attagene mRNA; actives raise or lower the signal
# Procedure, shortened: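 Steps: transfect HepG2 with multiplexed cis reporter constructs; dose chemicals 24 h; extract RNA, reverse-transcribe, PCR-amplify reporter sequences; FAM-label, HpaI-digest, resolve fragments by CE. Activity fitted both directions relative to DMSO.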
# Hypoxia-inducible factor 1-alpha (Homo sapiens), sequence (Q16665 whole entry, looked up): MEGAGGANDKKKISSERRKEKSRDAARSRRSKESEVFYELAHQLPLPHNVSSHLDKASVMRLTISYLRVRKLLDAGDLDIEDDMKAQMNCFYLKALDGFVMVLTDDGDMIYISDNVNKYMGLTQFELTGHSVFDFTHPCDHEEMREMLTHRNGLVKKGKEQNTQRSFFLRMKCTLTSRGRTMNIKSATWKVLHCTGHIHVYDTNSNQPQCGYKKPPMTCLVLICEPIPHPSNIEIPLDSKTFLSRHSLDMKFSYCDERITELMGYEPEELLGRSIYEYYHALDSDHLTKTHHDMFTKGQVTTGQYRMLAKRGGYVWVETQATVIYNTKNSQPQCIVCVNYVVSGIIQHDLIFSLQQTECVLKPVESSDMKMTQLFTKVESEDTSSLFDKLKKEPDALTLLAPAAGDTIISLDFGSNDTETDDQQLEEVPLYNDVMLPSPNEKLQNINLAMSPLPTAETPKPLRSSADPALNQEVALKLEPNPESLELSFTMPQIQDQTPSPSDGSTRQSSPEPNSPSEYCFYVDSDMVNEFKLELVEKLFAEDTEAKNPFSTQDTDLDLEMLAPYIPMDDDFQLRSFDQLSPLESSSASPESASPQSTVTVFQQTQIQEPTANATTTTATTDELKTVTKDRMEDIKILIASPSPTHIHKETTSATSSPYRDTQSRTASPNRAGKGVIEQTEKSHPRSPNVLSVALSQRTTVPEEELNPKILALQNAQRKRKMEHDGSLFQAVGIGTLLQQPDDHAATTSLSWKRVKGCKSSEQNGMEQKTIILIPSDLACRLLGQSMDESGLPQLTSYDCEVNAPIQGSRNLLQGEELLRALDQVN
# Cellular tumor antigen p53 (Homo sapiens), sequence (P04637 whole entry, looked up, the tested form may be a part): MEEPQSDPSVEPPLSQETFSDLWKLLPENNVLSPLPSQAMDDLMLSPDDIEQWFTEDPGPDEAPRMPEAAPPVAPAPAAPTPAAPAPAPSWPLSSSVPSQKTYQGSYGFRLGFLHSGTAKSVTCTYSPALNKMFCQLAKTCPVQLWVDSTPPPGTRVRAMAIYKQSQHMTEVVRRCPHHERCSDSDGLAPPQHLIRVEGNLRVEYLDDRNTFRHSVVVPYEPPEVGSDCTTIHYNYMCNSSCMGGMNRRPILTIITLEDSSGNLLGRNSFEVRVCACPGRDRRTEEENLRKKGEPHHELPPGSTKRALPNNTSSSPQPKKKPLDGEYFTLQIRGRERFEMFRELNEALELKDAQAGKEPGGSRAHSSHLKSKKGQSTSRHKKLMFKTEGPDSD
# Hepatocyte nuclear factor 6 (Homo sapiens), sequence (Q9UBC0 whole entry, looked up): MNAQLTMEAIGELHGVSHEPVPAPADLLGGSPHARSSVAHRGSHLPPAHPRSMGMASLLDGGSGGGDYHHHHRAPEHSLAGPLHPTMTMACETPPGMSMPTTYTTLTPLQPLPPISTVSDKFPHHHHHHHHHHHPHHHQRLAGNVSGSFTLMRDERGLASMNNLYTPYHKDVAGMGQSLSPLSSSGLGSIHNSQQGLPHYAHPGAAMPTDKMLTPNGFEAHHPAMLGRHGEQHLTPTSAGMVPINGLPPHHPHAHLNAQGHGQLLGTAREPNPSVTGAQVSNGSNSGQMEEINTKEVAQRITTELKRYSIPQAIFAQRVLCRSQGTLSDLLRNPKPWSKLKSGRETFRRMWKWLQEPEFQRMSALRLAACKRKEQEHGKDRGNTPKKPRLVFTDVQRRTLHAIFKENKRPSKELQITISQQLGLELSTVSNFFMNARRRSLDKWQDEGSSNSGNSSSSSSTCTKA
# Nuclear receptor subfamily 1 group I member 2 (Homo sapiens), sequence (O75469 whole entry, looked up, the tested form may be a part): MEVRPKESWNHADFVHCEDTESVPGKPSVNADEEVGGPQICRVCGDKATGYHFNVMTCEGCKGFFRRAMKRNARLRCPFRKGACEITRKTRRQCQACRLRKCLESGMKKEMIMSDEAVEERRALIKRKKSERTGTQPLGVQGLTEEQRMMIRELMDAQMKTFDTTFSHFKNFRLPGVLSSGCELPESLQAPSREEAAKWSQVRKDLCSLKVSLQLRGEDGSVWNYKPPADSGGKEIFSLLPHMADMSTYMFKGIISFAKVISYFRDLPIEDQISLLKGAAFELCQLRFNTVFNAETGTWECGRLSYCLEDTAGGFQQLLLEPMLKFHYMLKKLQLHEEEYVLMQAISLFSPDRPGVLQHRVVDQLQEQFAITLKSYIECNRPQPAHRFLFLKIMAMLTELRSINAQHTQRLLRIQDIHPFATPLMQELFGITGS
# Transcription factor E2F1 (Homo sapiens), sequence (Q01094 whole entry, looked up): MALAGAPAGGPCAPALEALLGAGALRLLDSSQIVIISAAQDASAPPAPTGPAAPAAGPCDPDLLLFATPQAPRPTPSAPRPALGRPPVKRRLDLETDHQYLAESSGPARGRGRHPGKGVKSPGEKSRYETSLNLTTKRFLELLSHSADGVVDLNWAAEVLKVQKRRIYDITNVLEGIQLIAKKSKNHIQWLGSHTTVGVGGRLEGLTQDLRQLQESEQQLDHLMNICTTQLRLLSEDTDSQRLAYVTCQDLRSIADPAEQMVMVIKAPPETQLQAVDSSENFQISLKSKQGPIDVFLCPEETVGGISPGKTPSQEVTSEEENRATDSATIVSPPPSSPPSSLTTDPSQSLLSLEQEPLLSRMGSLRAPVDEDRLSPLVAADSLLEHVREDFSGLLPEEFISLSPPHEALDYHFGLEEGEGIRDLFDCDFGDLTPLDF
# Hepatocyte nuclear factor 3-beta (Homo sapiens), sequence (Q9Y261 whole entry, looked up): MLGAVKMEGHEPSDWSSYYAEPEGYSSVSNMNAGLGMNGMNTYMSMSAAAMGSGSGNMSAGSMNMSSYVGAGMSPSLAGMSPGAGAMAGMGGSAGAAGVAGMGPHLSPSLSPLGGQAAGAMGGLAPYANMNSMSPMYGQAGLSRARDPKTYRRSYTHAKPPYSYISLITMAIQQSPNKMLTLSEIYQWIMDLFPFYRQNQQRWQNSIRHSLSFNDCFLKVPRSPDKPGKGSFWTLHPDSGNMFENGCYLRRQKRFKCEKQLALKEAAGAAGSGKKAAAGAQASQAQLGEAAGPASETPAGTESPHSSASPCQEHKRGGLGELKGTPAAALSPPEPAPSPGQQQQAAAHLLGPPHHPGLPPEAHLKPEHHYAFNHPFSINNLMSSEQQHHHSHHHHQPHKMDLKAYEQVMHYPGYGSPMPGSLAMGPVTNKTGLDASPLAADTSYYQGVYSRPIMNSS
# Heat shock factor protein 1 (Homo sapiens), sequence (Q00613 whole entry, looked up): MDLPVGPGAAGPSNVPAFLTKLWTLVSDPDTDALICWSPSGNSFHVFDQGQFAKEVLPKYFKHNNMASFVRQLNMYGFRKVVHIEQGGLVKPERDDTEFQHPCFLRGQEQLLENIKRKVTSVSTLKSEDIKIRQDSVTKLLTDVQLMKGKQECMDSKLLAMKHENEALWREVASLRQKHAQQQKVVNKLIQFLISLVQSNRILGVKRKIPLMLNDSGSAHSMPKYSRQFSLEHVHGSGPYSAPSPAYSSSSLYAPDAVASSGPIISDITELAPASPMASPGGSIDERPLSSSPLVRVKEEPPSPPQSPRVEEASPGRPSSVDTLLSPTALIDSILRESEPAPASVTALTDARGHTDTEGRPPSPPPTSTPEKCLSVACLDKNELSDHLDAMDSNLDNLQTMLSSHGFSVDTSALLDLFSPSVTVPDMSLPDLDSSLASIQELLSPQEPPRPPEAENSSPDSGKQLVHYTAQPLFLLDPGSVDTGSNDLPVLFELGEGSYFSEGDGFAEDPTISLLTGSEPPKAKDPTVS
# Myc proto-oncogene protein (Homo sapiens), sequence (P01106 whole entry, looked up): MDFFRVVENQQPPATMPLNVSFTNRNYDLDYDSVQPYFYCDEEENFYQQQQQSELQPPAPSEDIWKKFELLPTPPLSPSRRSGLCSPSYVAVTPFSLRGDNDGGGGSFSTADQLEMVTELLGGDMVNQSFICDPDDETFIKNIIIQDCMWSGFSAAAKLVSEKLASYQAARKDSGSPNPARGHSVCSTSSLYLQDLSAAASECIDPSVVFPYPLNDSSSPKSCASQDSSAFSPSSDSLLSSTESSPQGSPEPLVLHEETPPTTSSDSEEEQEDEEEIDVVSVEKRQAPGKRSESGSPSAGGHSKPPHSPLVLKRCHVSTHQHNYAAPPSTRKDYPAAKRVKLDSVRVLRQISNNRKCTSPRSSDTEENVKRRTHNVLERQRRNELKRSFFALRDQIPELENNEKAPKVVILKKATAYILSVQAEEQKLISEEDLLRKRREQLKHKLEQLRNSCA
structure (smiles),measurement,setting,value
CCOc1ccc2c(c1)C(C)CC(C)(C)N2 (stereo unspecified),outcome,[1],inactive
same,outcome,[2],inactive
same,outcome,[3],inactive
same,outcome,[4],inactive
same,outcome,[5],inactive
same,outcome,[6],inactive
same,outcome,[7],inactive
same,outcome,[8],inactive
same,outcome,[9],inactive
same,outcome,[10],inactive
same,outcome,[11],inactive
same,outcome,[12],inactive
same,AC50,[13],34 µM (active)
same,outcome,[14],inactive
same,outcome,[15],inactive
same,outcome,[16],inactive
same,outcome,[17],inactive
same,AC50,[18],3.63 µM (active)
O=[N+]([O-])c1ccccc1C(F)(F)F,outcome,[1],inactive
same,outcome,[2],inactive
same,outcome,[19],inactive
same,outcome,[4],inactive
same,outcome,[5],inactive
same,AC50,[6],48.9 µM (active)
same,outcome,[7],inactive
same,outcome,[8],inactive
same,outcome,[9],inactive
same,outcome,[11],inactive
same,outcome,[12],inactive
same,outcome,[13],inactive
same,outcome,[15],inactive
same,outcome,[16],inactive
same,outcome,[17],inactive
same,outcome,[20],inactive
same,outcome,[18],inactive
Sc1nc2ccccc2s1,outcome,[1],inactive
same,outcome,[2],inactive
same,outcome,[3],inactive
same,outcome,[4],inactive
same,outcome,[5],inactive
same,outcome,[6],inactive
same,outcome,[7],inactive
same,outcome,[8],inactive
same,AC50,[9],19.3 µM (active)
same,outcome,[10],inactive
same,outcome,[12],inactive
same,outcome,[13],inactive
same,outcome,[14],inactive
same,outcome,[15],inactive
same,outcome,[16],inactive
same,AC50,[17],100 µM (active)
same,outcome,[20],inactive
same,outcome,[18],inactive
CCCCNC(N)=O,outcome,[1],inactive
same,outcome,[2],inactive
same,outcome,[19],inactive
same,outcome,[3],inactive
same,outcome,[4],inactive
same,outcome,[5],inactive
same,outcome,[6],inactive
same,outcome,[7],inactive
same,outcome,[8],inactive
same,outcome,[9],inactive
same,outcome,[10],inactive
same,outcome,[11],inactive
same,outcome,[12],inactive
same,outcome,[13],inactive
same,outcome,[14],inactive
same,outcome,[15],inactive
same,outcome,[16],inactive
same,outcome,[17],inactive
same,outcome,[20],inactive
same,outcome,[18],inactive
O=C(c1ccccc1)c1ccccc1O,outcome,[1],inactive
same,AC50,[2],162 µM (active)
same,outcome,[19],inactive
same,outcome,[3],inactive
same,outcome,[4],inactive
same,AC50,[5],161 µM (active)
same,outcome,[6],inactive
same,AC50,[7],148 µM (active)
same,outcome,[8],inactive
same,outcome,[9],inactive
same,outcome,[10],inactive
same,outcome,[11],inactive
same,outcome,[12],inactive
same,outcome,[13],inactive
same,outcome,[14],inactive
same,AC50,[15],156 µM (active)
same,AC50,[16],135 µM (active)
same,outcome,[17],inactive
same,AC50,[18],34.4 µM (active)
CCC(C)=NO,outcome,[1],inactive
same,outcome,[2],inactive
same,outcome,[19],inactive
same,outcome,[3],inactive
same,outcome,[4],inactive
same,outcome,[6],inactive
same,outcome,[7],inactive
same,outcome,[8],inactive
same,outcome,[9],inactive
same,outcome,[10],inactive
same,outcome,[12],inactive
same,outcome,[13],inactive
same,outcome,[14],inactive
same,outcome,[15],inactive
same,outcome,[16],inactive
same,outcome,[17],inactive
same,outcome,[20],inactive
C=CCOC(=O)C(=C)C,outcome,[1],inactive
same,outcome,[2],inactive
same,outcome,[19],inactive
same,outcome,[3],inactive
same,outcome,[4],inactive
same,outcome,[6],inactive
same,outcome,[7],inactive
same,outcome,[8],inactive
same,outcome,[9],inactive
same,outcome,[12],inactive
same,outcome,[13],inactive
same,outcome,[14],inactive
same,outcome,[15],inactive
same,outcome,[16],inactive
same,outcome,[17],inactive
same,outcome,[20],inactive
CCCCC(CC)COC(=O)CS (stereo unspecified),outcome,[1],inactive
same,outcome,[2],inactive
same,outcome,[19],inactive
same,outcome,[4],inactive
same,outcome,[5],inactive
same,outcome,[6],inactive
same,outcome,[7],inactive
same,outcome,[8],inactive
same,outcome,[11],inactive
same,outcome,[12],inactive
same,AC50,[13],26.4 µM (active)
same,outcome,[15],inactive
same,outcome,[16],inactive
same,outcome,[17],inactive
same,outcome,[20],inactive
same,outcome,[18],inactive
